Drawing on PubChem BioAssay (NCI), this text covers growth inhibition for 36 compounds.

Test [1] can be described thus: NCI Yeast Anticancer Drug Screen. Data for the rad50 strain (AID 155).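 Also: 0% = growth of vehicle-only cultures of the same strain.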 As to conditions: S. cerevisiae rad50 strain growth inhibition; at 50.0 µM; hits give high values. In short, it runs like this: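 A DNA repair-deficient yeast mutant serves as the test organism; compound-induced growth inhibition is calculated against vehicle-treated cells.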
The nature of test [2]: NCI Yeast Anticancer Drug Screen. Data for the mec2-1 strain (AID 157). As to conditions: S. cerevisiae mec2-1 strain, at 50.0 µM, hits give high values. In short, it runs like this: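 mec2-1 yeast strain, carrying an alteration in DNA damage repair or cell cycle control, was exposed to compounds; growth inhibition was measured relative to vehicle-treated controls.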
Test [3] can be described thus: NCI Yeast Anticancer Drug Screen. Data for the sgs1 mgt1 strain (AID 161).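 Also: 0% = growth of cultures given vehicle only.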 As to conditions: S. cerevisiae sgs1 mgt1 strain, at 50.0 µM, hits give high values. The method, boiled down: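 This yeast growth screen uses a strain with defined DNA-repair lesions; compound-treated growth is compared with vehicle-treated growth.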
Test [4] is described as follows: NCI Yeast Anticancer Drug Screen. Data for the cln2 rad14 strain (AID 165).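 Also: 0% = growth equal to vehicle treated cultures.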 As to conditions: S. cerevisiae cln2 rad14 strain, at 50.0 µM, hits give high values. In short, it runs like this: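 Yeast carrying cln2 and rad14 alterations (cell cycle control and DNA damage repair) were exposed to compounds. Growth inhibition was measured against vehicle-treated controls.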

Test [5] is described as follows: NCI Yeast Anticancer Drug Screen. Data for the bub3 strain (AID 167). As to conditions: S. cerevisiae bub3 mutant strain, at 50.0 µM, hits give high values. The method, boiled down:
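Inhibition values come from growth of compound-treated mutant yeast normalised to vehicle-treated controls.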

A short description of test [6]: NCI Yeast Anticancer Drug Screen. Data for the mlh1 rad18 strain (AID 175). As to conditions: S. cerevisiae mlh1 rad18 strain growth inhibition; at 50.0 µM; hits give high values. In short, it runs like this:
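Growth inhibition of the yeast strain was measured after compound exposure and expressed relative to vehicle-treated controls. The strain carries defined defects in DNA damage repair.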

The panel holds about 79,000 compounds, 15% with a hit somewhere; the sample as a whole holds those more often. Values without a mark were called inactive. Calls of active or inactive are those of the source. Rule as the data show it: active = growth inhibition above about 70%; inactive = the rest.

For the compound `COc1ccc([B-]23OCC[N+]2(CNC(=O)c2ccccc2O)CCO3)cc1` (stereo unspecified), the growth inhibition in test [1] was 27.4%; in test [2] it was 2.7%; in test [3], 13.9%; in test [4], 14.9%; in test [5], 7.3%; in test [6], 17.6%.

On to `C(=N\c1oc(-c2ccccc2)nc1SCc1ccccc1)/c1ccccc1`, for which the growth inhibition is 2.75% in test [1]; 11.2% in test [2]; 23.1% in test [3]; -19.8% in test [4]; 7.3% in test [5]; 25.9% in test [6].

Consider `Cc1cc(S(=O)(=O)Nc2nc(N)nc(N(C)C)n2)c(S)cc1Cl`, for which the growth inhibition in test [1] was 1.4%; in test [2], -17.2%; in test [3] it was -3.5%; in test [4] it was 1.9%; in test [5], -46%; in test [6] it was 15.1%.

In the case of `O=P(Nc1ccc(Cl)cc1)(c1ccc(Cl)cc1)c1ccc(Cl)cc1`, the growth inhibition was 17.6% in test [1]; 6.05% in test [2]; 4.05% in test [3]; -16.1% in test [4]; -0.15% in test [5]; 20.9% in test [6].

Regarding `CN(C)C(=O)Nc1ccc(F)cc1`, the growth inhibition is -5.75% in test [1]; -25.6% in test [2]; 13.6% in test [3]; -20.6% in test [4]; -24.9% in test [5]; -16.6% in test [6].

`COC(=O)CC1C=CC(OC)[C@@]2(C)C(=O)C=C(C)C(=O)[C@@H]12` (stereo partly specified): the growth inhibition is 4.85% in test [1]; -1.95% in test [2]; 18.6% in test [3]; -16.6% in test [4]; 3.8% in test [5]; 3.15% in test [6].

On to `N#CCCOCc1ccccc1`, for which the growth inhibition is -46.8% in test [1]; -23.8% in test [2]; -1.05% in test [3]; -3.15% in test [4]; -15.1% in test [5]; 0.55% in test [6].

As for `Cc1ccccc1SCC(N)=O`, the growth inhibition in test [1] is 6.55%; in test [2], 9.1%; in test [3] it was -0.85%; in test [4], -12.1%; in test [5], 5.35%; in test [6] it was -0.7%.

Take `Cc1ccc(NC2=N/C(=C/c3ccco3)C(Cl)=N2)cc1`: the growth inhibition in test [1] was -21.5%; in test [2], -22.1%; in test [3], 14.5%; in test [4], -1.8%; in test [5] it was 3.8%; in test [6], -31.9%.

As for `CCOC1(c2ccccc2)OC(=O)c2ccccc21` (stereo unspecified), the growth inhibition was 18.9% in test [1]; 3.15% in test [2]; 9.8% in test [3]; 16.7% in test [4]; 2.4% in test [5]; 11.7% in test [6].

For `Nc1ncnc(N)c1NC(=O)c1cccc(C(=O)c2ccccc2)c1`, the growth inhibition in test [1] is 2.85%; in test [2], 16.1%; in test [3], -10.7%; in test [4] it was -3.5%; in test [5], 0.85%; in test [6] it was 0.85%.

Consider `Cc1ccc(N=Nc2c(N)ccc3ccccc23)cc1`, for which the growth inhibition in test [1] is 90.5% (active); in test [2], 87.2% (active); in test [3], 89.6% (active); in test [4], 84.2% (active); in test [5], 87% (active); in test [6], 86.5% (active).

Take `CCCCCOC(C)(OCCCCC)OCCCCC`: the growth inhibition in test [1] was 7%; in test [2], 13.6%; in test [3], -4.2%; in test [4] it was 2.8%; in test [5], 9.6%; in test [6], 7.5%.

Regarding `COc1nc(Cl)cc2nc(Cl)cn12`, the growth inhibition in test [1] is 3.4%; in test [2] it was 9.35%; in test [3], -3.65%; in test [4] it was 9.55%; in test [5], -11.8%; in test [6], 2.55%.

As for `CC(C)OP(=O)(OC(C)C)c1ccc2c(c1)OCCOCCOCCOCCO2`, the growth inhibition in test [1] was -2.9%; in test [2] it was -11.3%; in test [3], 9.2%; in test [4], 4.2%; in test [5] it was -0.15%; in test [6] it was 21.4%.

Consider `C=C(CN(C)C)C(=O)c1ccccc1OC`, for which the growth inhibition was 35.7% in test [1]; 30.1% in test [2]; 44.8% in test [3]; -25.9% in test [4]; 35.3% in test [5]; 18.8% in test [6].

For `O=C(NC(=O)c1c(Cl)nc2sccn12)Nc1ccc(Cl)cc1`, the growth inhibition in test [1] is -5.45%; in test [2], -14.1%; in test [3] it was -4.65%; in test [4] it was 0.85%; in test [5], -0.6%; in test [6] it was -23.9%.

Take `O=C(c1ccc(Cl)cc1)c1ccc(OCCSCCCCCCCCCCSCCOc2ccc(C(=O)c3ccc(Cl)cc3)cc2)cc1`: the growth inhibition was -43.1% in test [1]; -27.7% in test [2]; -35.1% in test [3]; -9.4% in test [4]; -38.6% in test [5]; -30.9% in test [6].

Take `Cc1cn(C2CC(O)C(CO)O2)c(=O)nc1N1CCCCCCC1` (stereo unspecified): the growth inhibition was -6.85% in test [1]; -4.8% in test [2]; -11.3% in test [3]; -12.3% in test [4]; 4.85% in test [5]; 0.3% in test [6].

Turning to `CN(C)CCNC(=O)c1cccc(C(C)(C)C)c1[N+](=O)[O-]`, the growth inhibition in test [1] is -11.2%; in test [2], -30.1%; in test [3] it was -18.9%; in test [4] it was 0.35%; in test [5], -19.1%; in test [6] it was -20%.

As to `COc1ccc(C2SCC(=O)N2NC(=O)c2ccc(NC(C)=O)cc2)cc1` (stereo unspecified), the growth inhibition in test [1] is -50%; in test [2] it was -49.5%; in test [3], -62.5%; in test [4], -8.9%; in test [5], -21.7%; in test [6] it was -61.5%.

Turning to `C=CCN(CC=C)C(=O)C(=C)C`, the growth inhibition in test [1] was 3.3%; in test [2], -0.05%; in test [3], -5.5%; in test [4] it was 2.6%; in test [5], 3.7%; in test [6], -4.1%.

Take `O=C(c1ccccc1)C1C(c2ccccc2)C=CC(c2ccccc2)C1C(=O)c1ccccc1` (stereo unspecified): the growth inhibition is -18.4% in test [1]; -11.3% in test [2]; -9% in test [3]; -4.55% in test [4]; 3.2% in test [5]; -22.6% in test [6].

On to `CCCC1OCC=CCO1`, for which the growth inhibition in test [1] is 3.75%; in test [2], -23.6%; in test [3] it was -21.1%; in test [4], -1.45%; in test [5], -33.5%; in test [6], 20.4%.

With `O=C(c1ccccc1)N1OC2C=CC1CC2` (stereo unspecified), the growth inhibition in test [1] was 4.6%; in test [2] it was 4.6%; in test [3] it was 5.1%; in test [4], -34.2%; in test [5], -2.1%; in test [6], -1.8%.

On to `O=C(Nc1ccccc1Cl)Oc1ccc(C(=O)c2ccccc2)cc1`, for which the growth inhibition is -0.3% in test [1]; -13.3% in test [2]; 30.2% in test [3]; 19.9% in test [4]; 16.9% in test [5]; 13.2% in test [6].

With `Cc1cc2c(C(C)C)c(O)c(O)c(C=Nc3ccc(-c4ccccc4)cc3)c2c(O)c1-c1c(C)cc2c(C(C)C)c(O)c(O)c(C=Nc3ccc(-c4ccccc4)cc3)c2c1O`, the growth inhibition was -24.2% in test [1]; -10.4% in test [2]; -24.2% in test [3]; -15.2% in test [4]; -8.5% in test [5]; -7.4% in test [6].

In the case of `O=C(c1ccccc1)c1cnc2ccccn12`, the growth inhibition in test [1] was -2.35%; in test [2], -2.35%; in test [3] it was -3.15%; in test [4], -15.9%; in test [5], 5.8%; in test [6] it was -8.05%.

For `CCn1c(C)nc2ccccc21`, the growth inhibition in test [1] is -12.7%; in test [2] it was -6.55%; in test [3] it was 2.5%; in test [4], -0.5%; in test [5], -16.1%; in test [6], 1.5%.

For the compound `COc1ccc([N+](=O)[O-])c(C(OC(C)=O)OC(C)=O)c1OC(C)=O`, the growth inhibition in test [1] is 4%; in test [2] it was 5.6%; in test [3], 20.2%; in test [4], 9%; in test [5], 1.15%; in test [6], -9.4%.

On to `CC(C)CCCC(C)C1CCC2C3CC=C4C(C)(C)C(OC(=O)c5ccccc5)CCC4(C)C3CCC12C` (stereo unspecified), for which the growth inhibition in test [1] is 13.9%; in test [2], -6.6%; in test [3], -4.35%; in test [4], -4.35%; in test [5], 5.85%; in test [6], -1.3%.

On to `O=C(CCc1nnc2s/c(=C\c3ccc(Cl)cc3Cl)c(=O)n12)Nc1cc(Cl)c(Cl)cc1Cl`, for which the growth inhibition in test [1] was -17.6%; in test [2], 18.2%; in test [3] it was -7.4%; in test [4], 20.6%; in test [5] it was 9.05%; in test [6] it was 4.35%.

As for `C/C=C/COc1cc2c(cc1C(C)c1ccc(OC)cc1)OCO2` (stereo unspecified), the growth inhibition in test [1] was -9.3%; in test [2], -0.95%; in test [3], -6.15%; in test [4], 24.4%; in test [5], -3.85%; in test [6] it was -1.2%.

For the compound `CCOP(=O)(OCC)OC1CC(n2cc(C)c(=O)n(C)c2=O)OC1CO[Si](C)(C)C(C)(C)C` (stereo unspecified), the growth inhibition was 19.1% in test [1]; 1.5% in test [2]; 25.9% in test [3]; 17.6% in test [4]; 20.9% in test [5]; -12.7% in test [6].

Regarding `Cc1ccc(S(=O)(=O)OCC2OC(CCCO)C/C([Si](C)(C)C)=C\CC2Cl)cc1` (stereo unspecified), the growth inhibition was 48.8% in test [1]; 19.9% in test [2]; 38.2% in test [3]; 31.6% in test [4]; 34.5% in test [5]; 19.4% in test [6].

In the case of `O=C(NC(CSC(=O)OCc1ccccc1)C(=O)Oc1ccc([N+](=O)[O-])cc1)OCc1ccccc1` (stereo unspecified), the growth inhibition in test [1] was 16.3%; in test [2], -7.4%; in test [3] it was 3.45%; in test [4] it was -23.8%; in test [5], -0.45%; in test [6], 2.4%.
